The panel holds about 83,000 compounds, 20% with a hit somewhere; the sample as a whole holds those more often.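 Single-concentration screen, 48 h exposure, 96-well plates. Endpoint: percent growth. Below 10 = active.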 A number with no mark means an inactive call. Calls of active or inactive are those of the source.
Columns and labels:
Experiment in all cases: NCI-60 one-dose screen, 48 h (100 = growth as untreated, 0 = no growth, -100 = all killed)
Conditions in all cases: 10 µM unless noted
MOLT-4 leukemia = system: MOLT-4 leukemia
SR leukemia = system: SR leukemia
RPMI-8226 leukemia = system: RPMI-8226 leukemia
OVCAR-8 ovarian = system: OVCAR-8 ovarian
OVCAR-5 ovarian = system: OVCAR-5 ovarian
OVCAR-4 ovarian = system: OVCAR-4 ovarian
SK-OV-3 ovarian = system: SK-OV-3 ovarian
IGROV1 ovarian = system: IGROV1 ovarian
OVCAR-3 ovarian = system: OVCAR-3 ovarian
HS 578T breast = system: HS 578T breast
T-47D breast = system: T-47D breast
BT-549 breast = system: BT-549 breast
MDA-MB-435 melanoma = system: MDA-MB-435 melanoma
SW-620 colon = system: SW-620 colon
MCF7 breast = system: MCF7 breast
HCT-116 colon = system: HCT-116 colon
HCC-2998 colon = system: HCC-2998 colon
KM12 colon = system: KM12 colon
NCI/ADR-RES ovarian = system: NCI/ADR-RES ovarian

SMILES	growth (MOLT-4 leukemia)	growth (SR leukemia)	growth (RPMI-8226 leukemia)	growth (OVCAR-8 ovarian) [%]	growth (OVCAR-5 ovarian) [%]	growth (OVCAR-4 ovarian) [%]	growth (SK-OV-3 ovarian) [%]	growth (IGROV1 ovarian) [%]	growth (OVCAR-3 ovarian)	growth (HS 578T breast)	growth (T-47D breast) [%]	growth (BT-549 breast) [%]	growth (MDA-MB-435 melanoma)	growth (SW-620 colon)	growth (MCF7 breast) [%]	growth (HCT-116 colon)	growth (HCC-2998 colon)	growth (KM12 colon)	growth (NCI/ADR-RES ovarian) [%]
NC1CC2CCCCC2CC1(O)c1ccccc1 (stereo not drawn)	85.7%	90.7%	93.6%	98.6	95.4	102	107	102	109%	102%	99.5	102	105%	101%	96.1	93.7%	109%	99.7%	
C/C(=C\c1ccn(-c2ccccc2N)n1)[C@@H]1C[C@@H]2O[C@]2(C)CCC[C@H](C)[C@H](O)[C@@H](C)C(=O)C(C)(C)[C@@H](O)CC(=O)O1	12.4%	17.4%	15.3%	26.2	31.6	51.2	40.2	41.5	-2.9% (active)	7.14% (active)	36.4	15	-46.6% (active)	38.3%	18.6	12.1%	3.48% (active)	14.6%	
CC12CCC(O)CC1=CCC1C2CCC2(C)C(O)CCC12 (stereo not drawn)	114%	106%	94.6%	112	97.3	110	118	113	104%	105%	99.4		104%	105%	116	104%	109%	105%	110
COC(=O)[C@@H](C)C[C@H](Cc1ccccc1)NC(=O)c1csc([C@@H](C[C@H](C(C)C)N(C)C(=O)C2(NC(=O)[C@H]3CCCCN3C)CC2)OC(C)=O)n1	9.45% (active)	11%	12.8%	23.3	20.3	44.5	19.1	27.1	-16.4% (active)	12%	51.5	12.8	-28.8% (active)	22.2%	18.9	0.459% (active)	-2.95% (active)	5.25% (active)	
COc1cc2c(cc1OCc1ccccc1)C(CC(C)C)=[N+](C)CC2	91.8%	89.9%	56.4%	73.5	93	71.5	93.1		65.7%	83.1%	58.4	44	96.6%	93.7%	73.4	85.2%	79%	78.8%	101
O=C(CC1(O)C(=O)Nc2ccc(Br)cc21)c1ccc(C(=O)NCC2CCC3(CC2)OOC2(CCCCC2)OO3)cc1 (stereo not drawn)	-29.4% (active)	-38.7% (active)	-27.4% (active)	41.7	95.8	48.7	70.6	14.8	8.92% (active)	62.9%	14.7	63.6	36.1%	-12.5% (active)	32.5	38.9%	99.7%	31.6%	
CCOc1ccc(/C=C/[N+](=O)[O-])cc1	118%	67.5%	-36.4% (active)	101	89.8	87.9	111	86.5	86.3%		86	80.8	20.1%	66.6%	28.5	-31.6% (active)	23.7%	70.7%	100
CC(CO)NC1CCCCC1 (stereo not drawn)	98.9%	104%	112%	103	102	102	111	102	115%	115%		106	112%	105%	109	105%	106%	114%	

Source: PubChem BioAssay (NCI)
